# Data published in ChEMBL document CHEMBL3988442, “University of Dundee, Small-Polar-MMV Screening Library” (2021).
# For some assays here: Measured potencies and affinities stand elsewhere.
# Key:
# Set-up in all cases: scale not given: direction of the effect not stated beside the values
# [1] = biological target: Protein translocase subunit SecA (Escherichia coli (strain K12)) (UniProt P10408); experiment: Assay to Identify E. coli SecA ATPase Inhibitors; assay type: functional; conditions: 30 µM
# Protein translocase subunit SecA (Escherichia coli (strain K12)), sequence (P10408 whole entry): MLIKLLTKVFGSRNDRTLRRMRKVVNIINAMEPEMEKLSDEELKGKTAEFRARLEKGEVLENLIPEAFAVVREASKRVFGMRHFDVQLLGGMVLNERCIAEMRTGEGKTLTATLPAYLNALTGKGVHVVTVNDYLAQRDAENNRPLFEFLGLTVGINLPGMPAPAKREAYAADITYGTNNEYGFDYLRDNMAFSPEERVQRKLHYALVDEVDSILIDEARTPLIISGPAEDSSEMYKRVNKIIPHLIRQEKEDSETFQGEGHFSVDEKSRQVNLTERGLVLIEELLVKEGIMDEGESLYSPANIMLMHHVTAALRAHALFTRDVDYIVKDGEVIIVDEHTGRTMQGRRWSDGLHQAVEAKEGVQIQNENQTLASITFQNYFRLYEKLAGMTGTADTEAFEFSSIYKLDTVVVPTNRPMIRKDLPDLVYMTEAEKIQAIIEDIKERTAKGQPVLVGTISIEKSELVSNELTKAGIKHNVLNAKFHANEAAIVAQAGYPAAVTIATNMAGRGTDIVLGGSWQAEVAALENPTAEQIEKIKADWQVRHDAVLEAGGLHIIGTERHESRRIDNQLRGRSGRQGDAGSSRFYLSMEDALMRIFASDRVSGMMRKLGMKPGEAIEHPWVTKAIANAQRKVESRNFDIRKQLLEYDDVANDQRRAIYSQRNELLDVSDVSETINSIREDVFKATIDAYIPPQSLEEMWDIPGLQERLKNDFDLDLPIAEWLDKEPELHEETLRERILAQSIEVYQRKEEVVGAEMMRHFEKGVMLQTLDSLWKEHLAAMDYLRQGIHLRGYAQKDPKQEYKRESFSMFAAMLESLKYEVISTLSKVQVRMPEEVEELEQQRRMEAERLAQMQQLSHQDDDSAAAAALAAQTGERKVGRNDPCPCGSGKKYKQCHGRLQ
# [2] = biological target: T1, Ubiquitin-activating enzyme e1, putative (Leishmania donovani (strain BPK282A1)) (UniProt E9BSI1); experiment: Leishmania donovani Ubiquitin Activating Enzyme (LdE1); assay type: functional; conditions: 30 µM
# T1 sequence (whole entry): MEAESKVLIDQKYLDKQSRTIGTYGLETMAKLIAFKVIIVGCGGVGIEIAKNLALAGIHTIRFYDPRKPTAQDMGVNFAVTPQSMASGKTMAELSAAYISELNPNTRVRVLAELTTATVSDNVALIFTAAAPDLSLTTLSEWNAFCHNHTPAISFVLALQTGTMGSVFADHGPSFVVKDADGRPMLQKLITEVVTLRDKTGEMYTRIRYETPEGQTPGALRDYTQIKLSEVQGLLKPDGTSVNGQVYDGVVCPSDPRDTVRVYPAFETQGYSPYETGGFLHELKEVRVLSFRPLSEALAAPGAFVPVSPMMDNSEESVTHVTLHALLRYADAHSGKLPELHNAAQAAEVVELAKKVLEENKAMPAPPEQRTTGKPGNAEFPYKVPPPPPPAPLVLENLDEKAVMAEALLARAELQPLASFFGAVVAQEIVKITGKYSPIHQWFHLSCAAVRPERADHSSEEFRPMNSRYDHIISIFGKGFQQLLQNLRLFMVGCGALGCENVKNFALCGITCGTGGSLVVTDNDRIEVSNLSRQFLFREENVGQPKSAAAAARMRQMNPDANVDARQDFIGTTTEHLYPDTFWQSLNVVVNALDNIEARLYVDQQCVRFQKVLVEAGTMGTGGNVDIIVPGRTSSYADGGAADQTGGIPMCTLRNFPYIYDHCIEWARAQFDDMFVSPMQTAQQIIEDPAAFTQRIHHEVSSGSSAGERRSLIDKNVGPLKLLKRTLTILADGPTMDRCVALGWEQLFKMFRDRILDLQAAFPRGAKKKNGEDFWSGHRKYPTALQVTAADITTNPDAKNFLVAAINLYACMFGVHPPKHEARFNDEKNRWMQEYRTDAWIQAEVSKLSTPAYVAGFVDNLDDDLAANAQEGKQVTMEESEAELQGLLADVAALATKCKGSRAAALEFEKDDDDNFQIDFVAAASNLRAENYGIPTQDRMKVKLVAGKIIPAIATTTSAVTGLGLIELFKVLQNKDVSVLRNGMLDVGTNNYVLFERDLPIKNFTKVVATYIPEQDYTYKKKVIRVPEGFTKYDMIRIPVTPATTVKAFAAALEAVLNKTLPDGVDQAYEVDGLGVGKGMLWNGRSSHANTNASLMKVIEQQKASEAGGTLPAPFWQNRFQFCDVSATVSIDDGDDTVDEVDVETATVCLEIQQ
# [3] = biological target: AMP-activated protein kinase, AMPK (Homo sapiens) (UniProt P54646+O43741+P54619+Q9UGJ0+Q9Y478+Q13131+Q9UGI9); experiment: AMP-dependent Kinase enzyme assay. An in vitro enzyme assay that detects ADP turnover that is directly proportional to AMPK activity. This uses naive AMPK that is activated during the assay with MK-8722; assay type: functional; conditions: 30 µM
# [4] = biological target: Sialic acid-binding Ig-like lectin 9 (Homo sapiens) (UniProt Q9Y336); experiment: Hs-Siglec9 ALPHAscreen SOP 20170721; conditions: 10 µM
# Sialic acid-binding Ig-like lectin 9 (Homo sapiens), sequence (Q9Y336 whole entry): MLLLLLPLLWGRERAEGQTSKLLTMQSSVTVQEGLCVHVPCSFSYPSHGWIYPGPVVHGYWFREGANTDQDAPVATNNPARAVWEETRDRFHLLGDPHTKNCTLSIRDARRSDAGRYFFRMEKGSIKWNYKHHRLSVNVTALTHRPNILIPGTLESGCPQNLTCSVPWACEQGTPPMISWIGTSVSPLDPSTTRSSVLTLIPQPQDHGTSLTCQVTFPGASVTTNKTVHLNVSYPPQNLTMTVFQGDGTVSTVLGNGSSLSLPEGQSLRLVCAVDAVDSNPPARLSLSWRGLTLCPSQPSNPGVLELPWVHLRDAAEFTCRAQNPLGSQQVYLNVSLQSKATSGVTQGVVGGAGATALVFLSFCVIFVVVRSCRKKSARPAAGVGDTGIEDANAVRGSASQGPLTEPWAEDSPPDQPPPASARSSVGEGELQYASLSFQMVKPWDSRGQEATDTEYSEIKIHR
# [5] = test system: Trypanosoma cruzi; experiment: Trypanosoma cruzi phosphomannomutase and mannose-1-phosphate guanylyltransferase assay; assay type: functional; conditions: 10 µM
# [6] = biological target: T2, Arginase-2, mitochondrial (Homo sapiens) (UniProt P78540); experiment: in vitro enzyme assay to detect the production of urea directly proportional to the activity of Arginase II; assay type: functional; conditions: 33.3 µM; further: in the data most compounds retested in dose-response had high values
# T2 sequence (whole entry): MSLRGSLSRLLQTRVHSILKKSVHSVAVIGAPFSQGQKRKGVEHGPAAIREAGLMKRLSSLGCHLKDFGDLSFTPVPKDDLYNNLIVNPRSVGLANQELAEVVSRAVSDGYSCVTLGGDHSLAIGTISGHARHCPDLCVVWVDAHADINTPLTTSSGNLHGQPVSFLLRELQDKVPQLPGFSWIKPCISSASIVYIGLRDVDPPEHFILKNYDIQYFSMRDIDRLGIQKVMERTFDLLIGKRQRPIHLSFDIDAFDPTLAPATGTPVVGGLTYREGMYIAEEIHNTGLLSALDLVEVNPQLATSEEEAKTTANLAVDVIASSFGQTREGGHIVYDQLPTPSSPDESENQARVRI
# [7] = biological target: T3, Proteasome subunit beta (Trypanosoma cruzi) (UniProt O96673); experiment: Trypanosoma cruzi proteasome chymotrypsin-like activity (TcProtChymo) assay.; further: in the data most compounds retested in dose-response had high values; assay type: functional; conditions: 9.37 µM
# T3 sequence (whole entry): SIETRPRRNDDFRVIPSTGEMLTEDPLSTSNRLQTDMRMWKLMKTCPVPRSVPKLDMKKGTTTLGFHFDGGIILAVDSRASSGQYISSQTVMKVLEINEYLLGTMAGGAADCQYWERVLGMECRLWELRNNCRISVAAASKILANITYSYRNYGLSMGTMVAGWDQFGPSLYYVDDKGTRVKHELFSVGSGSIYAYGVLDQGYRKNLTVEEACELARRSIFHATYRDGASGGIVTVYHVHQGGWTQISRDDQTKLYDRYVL
# [8] = species on record: Homo sapiens; experiment: To identify inhibition of the IFN signalling (Jak-Stat) pathway via expression of an eGFP reporter gene under the control of an IFN-stimulated response element (ISRE) containing MxA promoter.; assay type: functional; conditions: 30 µM
# [9] = biological target: T4, Tyrosyl-tRNA synthetase, putative (Trypanosoma cruzi (strain CL Brener)) (UniProt Q4DSP6); experiment: Trypanosoma cruzi tyrosyl tRNA synthetase (TcYRS) _High Tyrosine SOP; assay type: functional; conditions: 30 µM; further: in the data most compounds retested in dose-response had high values
# T4 sequence (whole entry): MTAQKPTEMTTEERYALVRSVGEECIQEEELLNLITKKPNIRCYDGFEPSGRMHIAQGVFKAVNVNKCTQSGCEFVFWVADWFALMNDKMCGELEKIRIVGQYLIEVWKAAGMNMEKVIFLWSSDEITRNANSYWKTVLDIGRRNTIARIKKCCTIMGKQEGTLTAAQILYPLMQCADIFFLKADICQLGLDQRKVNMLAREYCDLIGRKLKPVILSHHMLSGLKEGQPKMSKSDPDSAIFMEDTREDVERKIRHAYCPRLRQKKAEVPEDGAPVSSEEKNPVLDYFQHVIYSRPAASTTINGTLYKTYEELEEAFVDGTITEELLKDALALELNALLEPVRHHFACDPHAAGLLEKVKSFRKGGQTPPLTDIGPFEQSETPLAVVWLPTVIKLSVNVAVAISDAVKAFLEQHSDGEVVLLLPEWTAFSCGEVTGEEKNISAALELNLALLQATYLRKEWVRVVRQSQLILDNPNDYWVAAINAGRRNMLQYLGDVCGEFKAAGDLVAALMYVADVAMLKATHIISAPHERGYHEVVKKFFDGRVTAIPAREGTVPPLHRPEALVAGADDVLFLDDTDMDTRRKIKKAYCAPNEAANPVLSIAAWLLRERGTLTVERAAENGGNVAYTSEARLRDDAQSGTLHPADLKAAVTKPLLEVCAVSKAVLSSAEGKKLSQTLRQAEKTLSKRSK
# [10] = biological target: T4, Tyrosyl-tRNA synthetase, putative (Trypanosoma cruzi (strain CL Brener)); experiment: Trypanosoma cruzi tyrosyl tRNA synthetase (TcYRS) SOP; assay type: functional; conditions: 30 µM
# [11] = biological target: Chromo domain-containing protein 1 (Saccharomyces cerevisiae (strain ATCC 204508 / S288c) (Baker's yeast)) (UniProt P32657); experiment: ScCHD-1 Enzyme Inhibition Assay; assay type: functional; conditions: 30 µM; further: in the data most compounds retested in dose-response had high values
# Chromo domain-containing protein 1 (Saccharomyces cerevisiae (strain ATCC 204508 / S288c) (Baker's yeast)), sequence (P32657 whole entry, the tested form may be a part): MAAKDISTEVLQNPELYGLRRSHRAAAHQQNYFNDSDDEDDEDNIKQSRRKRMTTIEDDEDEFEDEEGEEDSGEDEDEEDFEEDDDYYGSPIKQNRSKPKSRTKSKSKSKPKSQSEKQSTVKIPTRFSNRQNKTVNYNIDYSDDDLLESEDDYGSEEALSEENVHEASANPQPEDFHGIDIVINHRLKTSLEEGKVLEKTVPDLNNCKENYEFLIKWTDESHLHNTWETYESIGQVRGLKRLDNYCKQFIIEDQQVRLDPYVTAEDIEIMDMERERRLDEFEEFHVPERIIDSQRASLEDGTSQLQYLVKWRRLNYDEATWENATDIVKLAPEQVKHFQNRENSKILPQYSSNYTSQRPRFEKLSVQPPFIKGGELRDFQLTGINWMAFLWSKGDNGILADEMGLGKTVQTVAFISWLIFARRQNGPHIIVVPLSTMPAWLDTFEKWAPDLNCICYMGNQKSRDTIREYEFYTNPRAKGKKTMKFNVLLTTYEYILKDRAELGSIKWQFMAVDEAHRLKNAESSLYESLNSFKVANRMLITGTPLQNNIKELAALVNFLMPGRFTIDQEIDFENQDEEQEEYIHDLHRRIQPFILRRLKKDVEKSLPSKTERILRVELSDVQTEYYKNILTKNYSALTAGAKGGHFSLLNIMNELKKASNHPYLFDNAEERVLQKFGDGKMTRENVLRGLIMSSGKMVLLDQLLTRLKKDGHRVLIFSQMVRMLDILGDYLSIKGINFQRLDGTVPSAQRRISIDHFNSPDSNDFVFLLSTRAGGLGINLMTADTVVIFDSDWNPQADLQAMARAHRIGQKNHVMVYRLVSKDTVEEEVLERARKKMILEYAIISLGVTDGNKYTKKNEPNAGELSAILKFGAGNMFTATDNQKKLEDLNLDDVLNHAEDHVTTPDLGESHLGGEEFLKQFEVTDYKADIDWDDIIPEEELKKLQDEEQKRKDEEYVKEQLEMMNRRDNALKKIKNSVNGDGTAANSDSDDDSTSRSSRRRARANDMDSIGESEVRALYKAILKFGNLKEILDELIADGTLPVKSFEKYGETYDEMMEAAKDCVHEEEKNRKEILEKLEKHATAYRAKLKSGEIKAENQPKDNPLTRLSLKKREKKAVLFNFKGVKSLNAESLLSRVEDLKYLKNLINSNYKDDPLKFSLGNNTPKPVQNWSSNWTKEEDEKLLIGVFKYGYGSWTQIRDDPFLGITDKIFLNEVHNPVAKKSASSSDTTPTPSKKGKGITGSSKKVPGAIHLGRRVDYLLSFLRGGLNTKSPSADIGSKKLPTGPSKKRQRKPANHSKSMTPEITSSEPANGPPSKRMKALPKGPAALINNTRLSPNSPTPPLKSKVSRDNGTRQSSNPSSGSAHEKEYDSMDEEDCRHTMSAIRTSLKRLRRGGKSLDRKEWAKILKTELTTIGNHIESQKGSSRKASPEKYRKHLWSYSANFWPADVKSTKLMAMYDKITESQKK
SMILES,Percent Effect [1] [%],Percent Effect [2] [%],Percent Effect [3] [%],Percent Effect [4] [%],Percent Effect [5] [%],Percent Effect [6] [%],Percent Effect [7] [%],Percent Effect [8] [%],Percent Effect [9] [%],Percent Effect [10] [%],Percent Effect [11] [%]
COCc1cn([C@@H]2c3ccccc3C3(CCNCC3)[C@H]2O)nn1,-4.27,9.72,2.64,16.1,6.71,24.7,3.16,3.98,4.21,10.3,-5.28
CN(C(=O)Cn1nc(-c2cccs2)ccc1=O)C1CCS(=O)(=O)C1 (stereo unspecified),-7.27,0,-37.7,-0.941,-7.3,1.18,14.9,19.4,-5.32,-10.4,-7.9
Cc1ccc(C(=O)N2CCC(Oc3ccc(F)cc3F)CC2)c(=O)[nH]1,-4.74,5.26,3.18,-2.22,-7.52,1.53,8.69,43.4,0.49,4.88,-4.43
Cc1cnc(NC(=O)N2CCCC2)s1,-4.49,2.7,-1.71,2.98,8.5,-0.744,15.4,6.72,1.07,3.7,1.48
COCCN1CCC(NCc2cccnc2)C1 (stereo unspecified),-5.87,-2.6,-0.869,-1.42,-5.06,2.49,5.74,16.6,1.94,-4.88,-3.65
CCN1CCOC(CNCc2ccccc2OCC(=O)N(C)C)C1 (stereo unspecified),-1.78,0,-9.78,0.0919,8.31,-2.88,-4.32,-7.21,1.48,13.6,-2.56
O=C(CC1CCCO1)NCc1ccccc1Cn1cncn1 (stereo unspecified),-2.25,15.8,-5.58,-5.97,-7.75,4.32,9.39,3.32,4.43,23.5,-2.47
CCc1cnc(CN(C(C)=O)C2CCN(CCc3cccs3)C2)o1 (stereo unspecified),-3.22,13.2,0.738,-12.5,-4.95,2.16,21.6,4.61,7.39,6.17,-8.12
COCC(O)CN(C)C(=O)NC1CCN(Cc2ccccn2)CC1 (stereo unspecified),-2.64,28.6,-7.26,1.62,4.31,-2.85,15.4,7.67,5.83,24.4,-8.51
COc1ncccc1CN1Cc2nnn(C)c2C(COCC2CC2)C1 (stereo unspecified),-1.6,7.79,4.07,-3.49,-5.62,3.23,1.92,2.8,4.23,14.1,-4.09
c1ccc(-c2nnc(CNCCn3cccn3)o2)cc1,-3.18,-10.1,1.44,-1.76,1.79,3.04,1.72,-4.79,6.4,8.86,-8.2
Cc1ccc(CNCc2ccc(-n3nc(C)cc3C)nc2)cc1,-1.16,13.2,0.483,7.65,1.5,0.383,11.4,6.18,9.31,19.5,-9.49
CC(=O)Nc1nc(CN2CCn3c(nnc3C3CC3)C2)cs1,-1.36,5.41,0.348,6.61,5.11,-9.06,-3.59,2.7,0.99,11,-3.08
Cc1nc(Nc2nnc(C)s2)cc(C2CCCN2C)n1 (stereo unspecified),-1.27,16,3.75,-11.6,-2.95,-4.43,15.1,29.1,2.13,3.85,-6.23
CO[C@@H]1CCN(Cc2cnn(C)c2)[C@@H]2CN(Cc3ccco3)C[C@@H]21,-5.25,4,5.3,4.49,-1.38,-0.528,11.8,-13.9,0,2.56,-0.166
Cc1ccc2c(n1)N(C)CCN(C(=O)NC1CC1)C2,-5.82,-2.67,117,-1.66,-7.53,-57.2,4.96,18.6,-3.12,5,-9.39
